Screens deposited in PubChem by National Center for Advancing Translational Sciences (NCATS).
Hits are enriched below; roughly 1.6% of the tested compounds scored in any of these assays.
hERG WT inh: KCNH2 (human, wildtype) channel inhibition; Q12809; U2OS, BacMam KCNH2, thallium flux FluxOr; stronger effect = lower value; activity change, % at 1.84 µM; actives 0.37% (n = 340,000); AID 720551;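 active = maximum activity change below -70%; inconclusive = maximum activity change between -70% and -50%; inactive = maximum activity change above -50%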; note: % is set by controls: 0 for no effect and ±100 for the full control effect
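U2OS cells transduced with wild-type KCNH2 virus are loaded with FluxOr dye for 45 min, and thallium flux is measured in kinetic reads before and after stimulation buffer. Rate constants are normalized to DMSO controls.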
KCNH2 3.1 block: blocks the human KCNH2 3.1 channel isoform | U2OS KCNH2 3.1, thallium flux FluxOr; stronger effect = lower value | activity change, % (tested at about 1.8 µM) | actives 0.95% (n = 340,000) | AID 720553;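 active = maximum activity change below -70%; inconclusive = maximum activity change from -70% to -50%; inactive = maximum activity change above -50%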;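 note: thallium influx rate constant from kinetic fluorescence after stimulation buffer; % is set by controls: 0 for no effect and ±100 for the full control effect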
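Thallium flux via FluxOr fluorescence (Red40 quencher, 45 min loading) in U2OS cells virally expressing the KCNH2 3.1 isoform (1.77 x 10^8 /mL virus, overnight at 37 C). Rate constants from 2-min kinetic reads post-stimulation, normalised to positive and negative controls.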
gsp antagonist: gsp mutant antagonism; actives 0.4% (n = 340,000); Potency, µM (highest dose often 76.9 µM), inactives show at the top dose activity change, negative = inhibition, actives largely listed as inhibitors; gsp-mutant cells, cAMP HTRF, 30 min; calls by dose curve; cell line not stated here;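 note: intracellular cAMP measured with PDE inhibitor Ro 20-1724 present during compound exposure; potency is the fitted concentration of half-maximal effect; % is set by controls: 0 for no effect and ±100 for the full control effect; nearly all actives have a fitted effect of over 65% in size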
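G418-selected cells were plated in DMEM/10% FBS for 16-24 h at 37C, then treated with compounds plus the PDE inhibitor […] (300 uM solution added) for 30 min at 37C. Intracellular cAMP was measured by HTRF after 30 min lysis at room temperature.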
gsp ag: gsp mutant agonism; gsp mutant cells, cAMP HTRF, 30 min; Potency, µM (highest dose often 76.9 µM), for the others: top-dose activation (cAMP increase), hits mostly activators; AID 624287; actives 0.13% (n = 340,000); active = well fitted activation curve with a large enough effect; inconclusive = small, poorly fitted or top-dose-only effect, or another doubt; inactive = no such curve, though single readings can be large or run the other way; cell line not stated here;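 note: phosphodiesterase inhibitor Ro 20-1724 added with compounds to block cAMP breakdown; potency is the fitted concentration of half-maximal effect; nearly all actives have a fitted effect of over 60% in size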
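Cells stably selected in G418 were plated at 2000/well, grown 16-24 hr, then given compounds in DMSO with the PDE inhibitor […] (300 uM solution added) for 30 min at 37C; cAMP was read by HTRF.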
Glioma ERSR ind: ER stress response induction in glioma | U87-MG GRP78 promoter luciferase reporter, 16 h | Potency, µM, without a hit: at the top dose activation, most hits filed as activators | actives 0.02% (n = 420,000) | AID 602332; active = well fitted activation curve with a large enough effect; inconclusive = small, poorly fitted or top-dose-only effect; inactive = no such curve, though single readings can be large or run the other way; note: potency is the fitted concentration of half-maximal effect; series mostly up to about 76 µM; % of control where 0% means no effect; nearly all actives have a fitted effect of over 35% in size
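ERSR induction read as luciferase luminescence (Bright-Glo, 10 min at room temperature) in stably transfected human U87-MG glioma cells exposed to compounds for 16 h, using GRP78 as sensor.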
pAkt inh: blocks phosphorylation of Akt; actives 0.32% (n = 360,000); AID 651550; activity change, % for hits at 50 µM; Neuro2A IGF-stimulated pAkt S473 HTRF, 20 min; stronger effect = lower value; in the data active = activity change below about -80%; inconclusive = mostly about -51% to -80%; note: % is set by controls: 0 for no effect and ±100 for the full control effect
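Neuro2A cells (4,500/well, DMEM with 0.5% FBS) were treated with compound at a single 50 µM final concentration, stimulated with 6 nM IGF for 20 min at 37 °C, and lysed. Phospho-Akt Ser473 was read by HTRF as 665/615 ratio ×10^4.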
An asterisk follows results filed as active; i = inactive; ? = inconclusive; · = no result given; [ ] = remark or other dose.

SMILES	hERG WT inh	KCNH2 3.1 block	gsp antagonist	gsp ag	Glioma ERSR ind	pAkt inh
COc1ccc(-c2cc(C3CCN(Cc4ccc([N+](=O)[O-])cc4)CC3)[nH]n2)cc1	-87*	-112*	-6%	13%[15.4 µM]	-2%	i
O=C(CBr)c1ccc(Oc2ccc(C(=O)C[n+]3ccccc3Cl)cc2)cc1	·	·	·	·	0%	·
CN(Cc1ccc(-n2cccn2)cc1)C(=O)c1cnn2c1NC(c1ccco1)CC2C(F)(F)F (stereo not given)	-2	3	32µM*	0%	-5%	i
CC(CCc1ccc2c(c1)OCO2)NN (stereo not given)	·	·	·	·	-2%	·
CC(C)CCNC(=O)C12CN(Cc3ccccc3)CC1C(c1ccc([N+](=O)[O-])cc1)=NO2 (stereo not given)	-46	-107*	0%	14%	-5%	i
Cc1ccc(NC(=O)N2CCCC2C(=O)NCCc2ccccc2)cc1 (stereo not given)	4	-1	7%	-14%	4%	-121%*
CCOc1ccc(NC(=O)C2CC=CCC2C(=O)O)cc1 (stereo not given)	20	1	0%	11%	-2%	·
NC(=O)CSc1nnc2n(-c3ccccc3)c(=O)c3c4c(sc3n12)CCCCC4	7	14	-19%	-9%	-14%	i
CCCC(C)C(=O)Nc1ccc2c(c1)OCCO2 (stereo not given)	0	5	0%	-1%	-7%	i
COc1cc(OC)cc(C(=O)NCCN2C(=O)S/C(=C\c3cccs3)C2=O)c1	1	2	28µM*	-65%	-6%	i
COc1ccc(-c2nc3cc(F)ccc3cc2CN(C(=O)c2ccc3c(c2)OCO3)C2CC2)cc1	·	·	·	·	-4%	·
CCOC(=O)Cn1c(=NC(=O)c2nc3ccccc3s2)sc2cc(S(N)(=O)=O)ccc21	3	-17	10µM*	-4%[15.4 µM]	-4%	i
N#CC1(Cc2ccc([N+](=O)[O-])cc2)c2ccccc2C=CN1C(=O)c1ccccc1 (stereo not given)	3	-88*	1%[15.4 µM]	19%	-4%	i
O=C(c1ccc2c(c1)OCCCO2)N1CCCCC1	-2	-109*	11%	22%	2%	i
CN(C1CCCCC1)S(=O)(=O)c1cccc(C(=O)OCC(=O)NC2CCCc3ccccc32)c1 (stereo not given)	53	-92*	-8%	32%[15.4 µM]	-3%	i
COC(=O)CSc1nc(-c2ccc(C)cc2)c2c(c1C#N)CCCC2	2	-73*	-18%	7%	-3%	i
COC(=O)c1ccc(Oc2nc(N(C)C)nc(N3CCOCC3)n2)cc1	-1	-3	-4%	-5%	0%	i
CC(=O)Nc1ccc(C(=O)OCC(=O)Nc2ccccc2Sc2ccccc2)cc1	-21	-79*	-24%	-6%	-4%	i
COc1ccc2cc(CCNC(=O)CCc3ccccc3)c(=O)[nH]c2c1	-27	-2	0%	20%	-5%	·
CC(C)Oc1cccc(C(=O)C2CCCN(C(=O)c3ccccn3)C2)c1 (stereo not given)	15	-8	5%	?	6%	i
Cc1cccc(C(=O)NCc2nc(-c3cccc(NC(=O)c4ccoc4C)c3)oc2C)n1	·	·	·	·	0%	·
Clc1nnc(NC2CCCCC2)c(Cl)c1Cl	11	-77*	·	4%	-5%	i
COC(=O)C1C(=O)CC(C)(O)C(C(=O)OC)C1/C=C/c1ccccc1 (stereo not given)	4	-13	-6%	-48%	1%	i
CC(=O)c1ccc(NC(=O)C(NC(=O)c2ccccc2)=C(C)C)cc1	-8	-4	9%	-53%	-4%	i
c1csc(CNc2nc(CN3CCCC(c4nc5ccccc5o4)C3)nc3ccccc23)c1 (stereo not given)	·	·	·	·	-4%	·
Cc1cc2nc(SCC(=O)Nc3ccccc3C(=O)O)[nH]c2cc1C	6	-138*	·	-3%[15.4 µM]	4%	i
Cc1cc(OCCSc2nnc(-c3cccs3)n2C)ccc1Cl	-2	-17	35µM*	1%	-2%	i
Cc1ccc(/C(N)=N/OC(=O)N2c3ccccc3Sc3ccccc32)cc1	-176*	8	-31%	-3%	-3%	i
O=C(CCSc1ccc(Cl)cc1)c1ccco1	2	?	6%	20%	-12%	i
